The panel holds about 79,000 compounds, 15% with a hit somewhere; the sample as a whole holds those more often. Unmarked numbers belong to inactive results. Active and inactive are the calls of the source. Rule as the data show it: active = growth inhibition above about 70%; inactive = the rest.
Experiments:
[1] = NCI Yeast Anticancer Drug Screen. Data for the rad52 strain (AID 147);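 also: 0% = growth of vehicle-treated control cultures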; settings: S. cerevisiae rad52 mutant growth inhibition, stronger effect = higher value
Outline: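 Read-out: growth inhibition versus vehicle-treated controls. Cells were a DNA repair-deficient yeast strain treated with compounds.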

[2] = NCI Yeast Anticancer Drug Screen. Data for the wt1 strain (AID 149);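 also: 0% = growth of vehicle-treated wt1 cultures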; settings: S. cerevisiae wt1 strain (SPY 50644) growth inhibition, stronger effect = higher value
Outline: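 Growth inhibition read against vehicle controls after compound exposure of the wt1 yeast strain.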

[3] = NCI Yeast Anticancer Drug Screen. Data for the rad50EPP+ strain (AID 151);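 also: 0% = growth of vehicle-treated control cultures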; settings: S. cerevisiae rad50 mutant strain, stronger effect = higher value
Outline: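 Growth inhibition read against vehicle controls in rad50EPP+ yeast, a strain altered in DNA damage repair, after compound exposure.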

[4] = NCI Yeast Anticancer Drug Screen. Data for the mgt1 strain (AID 153); settings: S. cerevisiae mgt1 mutant growth inhibition, stronger effect = higher value
Outline: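 mgt1 yeast grown with test compound; read-out is growth inhibition versus vehicle-treated cultures.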

[5] = NCI Yeast Anticancer Drug Screen. Data for the rad50 strain (AID 155);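 also: 0% = growth of vehicle-only cultures of the same strain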; settings: S. cerevisiae rad50 strain growth inhibition, stronger effect = higher value
Outline: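 Readout: growth inhibition relative to vehicle-treated cultures. Compound exposure was carried out in a genetically defined yeast strain deficient in DNA damage repair.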

[6] = NCI Yeast Anticancer Drug Screen. Data for the mec2-1 strain (AID 157); settings: S. cerevisiae mec2-1 strain, stronger effect = higher value
Outline: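 Yeast mec2-1 mutant treated with compound. Readout: growth inhibition vs vehicle controls.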

[7] = NCI Yeast Anticancer Drug Screen. Data for the rad14 strain (AID 159);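 also: 0% = growth of vehicle-treated control cultures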; settings: S. cerevisiae rad14 strain growth inhibition, stronger effect = higher value
Outline: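 Growth inhibition vs vehicle controls; genetically altered yeast strain (DNA damage repair defect) treated with test compounds.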

[8] = NCI Yeast Anticancer Drug Screen. Data for the sgs1 mgt1 strain (AID 161);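 also: 0% = growth of cultures given vehicle only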; settings: S. cerevisiae sgs1 mgt1 strain, stronger effect = higher value
Outline: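 Read-out: growth inhibition vs vehicle controls. Cells: mutant yeast strain deficient in DNA damage repair.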

[9] = NCI Yeast Anticancer Drug Screen. Data for the CLN2oe strain (AID 163);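 also: 0% = growth of vehicle-only control cultures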; settings: S. cerevisiae CLN2oe strain, stronger effect = higher value
Outline: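 Read-out: yeast growth inhibition, expressed relative to vehicle-only controls. The strain bears an engineered cell-cycle alteration.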

[10] = NCI Yeast Anticancer Drug Screen. Data for the cln2 rad14 strain (AID 165);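 also: 0% = growth equal to vehicle treated cultures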; settings: S. cerevisiae cln2 rad14 strain, stronger effect = higher value
Outline: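 cln2 rad14 yeast strain; compound exposure; growth inhibition read vs vehicle controls.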

[11] = NCI Yeast Anticancer Drug Screen. Data for the bub3 strain (AID 167); settings: S. cerevisiae bub3 mutant strain, stronger effect = higher value
Outline: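 Readout: yeast growth inhibition, expressed relative to vehicle-only wells. The test organism is a mutant strain from a panel with lesions in DNA repair or checkpoint genes.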

[12] = NCI Yeast Anticancer Drug Screen. Data for the wt2 strain (AID 169);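 also: 0% = growth of vehicle-treated yeast cultures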; settings: S. cerevisiae wt2 strain growth inhibition, stronger effect = higher value
Outline: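 Read-out: growth inhibition versus vehicle-treated control cultures after compound exposure of the yeast strain.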

[13] = NCI Yeast Anticancer Drug Screen. Data for the mlh1 strain (AID 171);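 also: 0% = growth of vehicle-treated control cultures of the same strain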; settings: S. cerevisiae mlh1 strain growth inhibition, stronger effect = higher value
Outline: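 Read-out: growth inhibition versus vehicle controls. Strain: engineered yeast with a defined DNA repair or cell cycle defect, compound-treated.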

[14] = NCI Yeast Anticancer Drug Screen. Data for the mlh1 rad18 strain (AID 175); settings: S. cerevisiae mlh1 rad18 strain growth inhibition, stronger effect = higher value
Outline: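 Yeast w/ defined DNA-repair lesions; compound exposure; growth vs vehicle controls → % inhibition.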

[15] = NCI Yeast Anticancer Drug Screen. Data for the rad18 strain (AID 177); settings: S. cerevisiae rad18 mutant growth inhibition, stronger effect = higher value
Outline: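 Readout: growth inhibition vs vehicle controls. Cells: genetically altered yeast strain, DNA repair defect.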

[16] = NCI Yeast Anticancer Drug Screen. Data for the sgs1 strain (AID 173);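 also: 0% = growth of vehicle-only control cultures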; settings: S. cerevisiae sgs1 mutant, stronger effect = higher value
Outline: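 Read-out: yeast growth inhibition relative to vehicle controls, following compound exposure of a strain with a defined DNA repair/cell cycle alteration.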

[17] = at 5.0 µM (retest, dose inferred, filed as 0.5)
[18] = at 50.0 µM (retest, dose inferred, filed as 5.0)

CCC1(O)C(=O)OCc2c1cc1n(c2=O)Cc2cc3ccccc3nc2-1 (stereo unspecified)
growth inhibition ([1]; at 1.2 µM): 73% (active)
growth inhibition ([1]; at 3.7 µM): 92% (active)
growth inhibition ([1]; at 11.0 µM): 95% (active)
growth inhibition ([1]; at 33.0 µM): 94% (active)
growth inhibition ([1]; at 100.0 µM): 95% (active)
growth inhibition ([2]; at 1.2 µM): -3%
growth inhibition ([2]; at 3.7 µM): 28%
growth inhibition ([2]; at 11.0 µM): 15%
growth inhibition ([2]; at 33.0 µM): 5%
growth inhibition ([2]; at 100.0 µM): 13%
growth inhibition ([3]; at 1.2 µM): 29%
growth inhibition ([3]; at 3.7 µM): 54%
growth inhibition ([3]; at 11.0 µM): 70% (active)
growth inhibition ([3]; at 33.0 µM): 75% (active)
growth inhibition ([3]; at 100.0 µM): 86% (active)
growth inhibition ([4]; at 1.2 µM): -11%
growth inhibition ([4]; at 3.7 µM): -3%
growth inhibition ([4]; at 11.0 µM): -4%
growth inhibition ([4]; at 33.0 µM): -3%
growth inhibition ([4]; at 100.0 µM): 10%
growth inhibition ([5]; at 1.2 µM): 74% (active)
growth inhibition ([5]; at 3.7 µM): 91% (active)
growth inhibition [5, 17]: 94% (active)
growth inhibition ([5]; at 11.0 µM): 95% (active)
growth inhibition ([5]; at 33.0 µM): 94% (active)
growth inhibition [5, 18]: 96% (active)
growth inhibition ([5]; at 50.0 µM): 86.2% (active)
growth inhibition ([5]; at 100.0 µM): 94% (active)
growth inhibition ([6]; at 1.2 µM): -9%
growth inhibition ([6]; at 3.7 µM): -2%
growth inhibition [6, 17]: 21%
growth inhibition ([6]; at 11.0 µM): 23%
growth inhibition ([6]; at 33.0 µM): 36%
growth inhibition [6, 18]: 89% (active)
growth inhibition ([6]; at 50.0 µM): 77.2% (active)
growth inhibition ([6]; at 100.0 µM): 82% (active)
growth inhibition ([7]; at 1.2 µM): -4%
growth inhibition ([7]; at 3.7 µM): 7%
growth inhibition ([7]; at 11.0 µM): 5%
growth inhibition ([7]; at 33.0 µM): 12%
growth inhibition ([7]; at 100.0 µM): 24%
growth inhibition [8, 17]: 23%
growth inhibition [8, 18]: 56%
growth inhibition ([8]; at 50.0 µM): 47.5%
growth inhibition ([9]; at 1.2 µM): 12%
growth inhibition ([9]; at 3.7 µM): 26%
growth inhibition ([9]; at 11.0 µM): 33%
growth inhibition ([9]; at 33.0 µM): 18%
growth inhibition ([9]; at 100.0 µM): 41%
growth inhibition [10, 17]: 6%
growth inhibition [10, 18]: 27%
growth inhibition ([10]; at 50.0 µM): 19.3%
growth inhibition ([11]; at 1.2 µM): -14%
growth inhibition ([11]; at 3.7 µM): 9%
growth inhibition [11, 17]: 12%
growth inhibition ([11]; at 11.0 µM): -3%
growth inhibition ([11]; at 33.0 µM): 1%
growth inhibition [11, 18]: 27%
growth inhibition ([11]; at 50.0 µM): -24.9%
growth inhibition ([11]; at 100.0 µM): 10%
growth inhibition ([12]; at 1.2 µM): 6%
growth inhibition ([12]; at 3.7 µM): 4%
growth inhibition ([12]; at 11.0 µM): -1%
growth inhibition ([12]; at 33.0 µM): 1%
growth inhibition ([12]; at 100.0 µM): 10%
growth inhibition ([13]; at 1.2 µM): -5%
growth inhibition ([13]; at 3.7 µM): 13%
growth inhibition ([13]; at 11.0 µM): 15%
growth inhibition ([13]; at 33.0 µM): 2%
growth inhibition ([13]; at 100.0 µM): 15%
growth inhibition [14, 17]: 36%
growth inhibition [14, 18]: 70% (active)
growth inhibition ([14]; at 50.0 µM): -27.3%
growth inhibition ([15]; at 1.2 µM): -6%
growth inhibition ([15]; at 3.7 µM): 15%
growth inhibition ([15]; at 11.0 µM): 21%
growth inhibition ([15]; at 33.0 µM): 4%
growth inhibition ([15]; at 100.0 µM): 7%

COC(=O)C1c2cc3c(c(O)c2C(O)CC1(C)O)C(=O)c1c(O)cc2c(c1C3=O)OC1OC2(C)C(O)C(N(C)C)C1O (stereo unspecified)
growth inhibition ([1]; at 1.2 µM): 0%
growth inhibition ([1]; at 3.7 µM): 16%
growth inhibition ([1]; at 11.0 µM): 50%
growth inhibition ([1]; at 33.0 µM): 85% (active)
growth inhibition ([1]; at 100.0 µM): 93% (active)
growth inhibition ([2]; at 1.2 µM): 2%
growth inhibition ([2]; at 3.7 µM): 1%
growth inhibition ([2]; at 11.0 µM): 17%
growth inhibition ([2]; at 33.0 µM): 34%
growth inhibition ([2]; at 100.0 µM): 75% (active)
growth inhibition ([3]; at 1.2 µM): -1%
growth inhibition ([3]; at 3.7 µM): 18%
growth inhibition ([3]; at 11.0 µM): 39%
growth inhibition ([3]; at 33.0 µM): 61%
growth inhibition ([3]; at 100.0 µM): 65%
growth inhibition ([4]; at 1.2 µM): -7%
growth inhibition ([4]; at 3.7 µM): 9%
growth inhibition ([4]; at 11.0 µM): 14%
growth inhibition ([4]; at 33.0 µM): 52%
growth inhibition ([4]; at 100.0 µM): 95% (active)
growth inhibition ([5]; at 1.2 µM): 1%
growth inhibition ([5]; at 3.7 µM): 37%
growth inhibition [5, 17]: 24%
growth inhibition ([5]; at 11.0 µM): 86% (active)
growth inhibition ([5]; at 33.0 µM): 94% (active)
growth inhibition [5, 18]: 64%
growth inhibition ([5]; at 50.0 µM): 98% (active)
growth inhibition ([5]; at 100.0 µM): 93% (active)
growth inhibition ([6]; at 1.2 µM): -3%
growth inhibition ([6]; at 3.7 µM): 3%
growth inhibition [6, 17]: 12%
growth inhibition ([6]; at 11.0 µM): 37%
growth inhibition ([6]; at 33.0 µM): 96% (active)
growth inhibition [6, 18]: 92% (active)
growth inhibition ([6]; at 50.0 µM): 95.3% (active)
growth inhibition ([6]; at 100.0 µM): 94% (active)
growth inhibition ([7]; at 1.2 µM): 0%
growth inhibition ([7]; at 3.7 µM): 16%
growth inhibition ([7]; at 11.0 µM): 79% (active)
growth inhibition ([7]; at 33.0 µM): 97% (active)
growth inhibition ([7]; at 100.0 µM): 92% (active)
growth inhibition [8, 17]: -3%
growth inhibition [8, 18]: 15%
growth inhibition ([8]; at 50.0 µM): 98% (active)
growth inhibition ([9]; at 1.2 µM): -7%
growth inhibition ([9]; at 3.7 µM): 1%
growth inhibition ([9]; at 11.0 µM): 31%
growth inhibition ([9]; at 33.0 µM): 73% (active)
growth inhibition ([9]; at 100.0 µM): 89% (active)
growth inhibition [10, 17]: 27%
growth inhibition [10, 18]: 85% (active)
growth inhibition ([10]; at 50.0 µM): 78.2% (active)
growth inhibition ([11]; at 1.2 µM): -4%
growth inhibition ([11]; at 3.7 µM): 3%
growth inhibition [11, 17]: -26%
growth inhibition ([11]; at 11.0 µM): 55%
growth inhibition ([11]; at 33.0 µM): 95% (active)
growth inhibition [11, 18]: 97% (active)
growth inhibition ([11]; at 50.0 µM): 90.9% (active)
growth inhibition ([11]; at 100.0 µM): 93% (active)
growth inhibition ([12]; at 1.2 µM): 0%
growth inhibition ([12]; at 3.7 µM): 5%
growth inhibition ([12]; at 11.0 µM): 28%
growth inhibition ([12]; at 33.0 µM): 80% (active)
growth inhibition ([12]; at 100.0 µM): 93% (active)
growth inhibition ([13]; at 1.2 µM): -4%
growth inhibition ([13]; at 3.7 µM): 18%
growth inhibition ([13]; at 11.0 µM): 70% (active)
growth inhibition ([13]; at 33.0 µM): 96% (active)
growth inhibition ([13]; at 100.0 µM): 94% (active)
growth inhibition ([16]; at 1.2 µM): -1%
growth inhibition ([16]; at 3.7 µM): 9%
growth inhibition ([16]; at 11.0 µM): 40%
growth inhibition ([16]; at 33.0 µM): 71% (active)
growth inhibition ([16]; at 100.0 µM): 87% (active)
growth inhibition [14, 17]: 9%
growth inhibition [14, 18]: 98% (active)
growth inhibition ([14]; at 50.0 µM): 95.2% (active)
growth inhibition ([15]; at 1.2 µM): 1%
growth inhibition ([15]; at 3.7 µM): 13%
growth inhibition ([15]; at 11.0 µM): 75% (active)
growth inhibition ([15]; at 33.0 µM): 94% (active)
growth inhibition ([15]; at 100.0 µM): 91% (active)
